Measurements reported in the supplement of paper PMC6555819.

Columns and labels:
Assay in all cases: PBM binding z-score (relative to random genomic background probes); higher = stronger binding; sequences stand for … in GC…GCGATTGACAGCGTAGAATGAAGG
[1] = test system: RARb homodimer (NR concentration 270 nM)
How it was run: (§1)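 On custom Agilent 4×180K arrays, double-stranded probes with 34-nt variable regions carried direct-repeat seeds, single-nucleotide variants, half-site ablations or random human genomic background. Ligand-free nuclear receptor dimers were applied for 1 h, and binding was read with antibodies against each partner (one per run). Binding z-scores come from regression-normalized fluorescence, with the random background probes as reference.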

[2] = test system: RARg:RXRa (NR concentration 270 nM, RXRa partner concentration 90 nM)
How it was run: as §1

[3] = test system: RARg homodimer (NR concentration 270 nM)
How it was run: as §1

[4] = test system: RXRa DBDmut IVT, anti-RXR (DBD mutation: RXRa K156A/R161A, NR concentration 90 nM)
How it was run: as §1

[5] = test system: RXRa homodimer (NR concentration 180 nM)
How it was run: as §1

[6] = test system: THRa:RXRa (NR concentration 90 nM, RXRa partner concentration 90 nM)
How it was run: as §1

[7] = test system: THRa homodimer (NR concentration 90 nM)
How it was run: as §1

[8] = test system: VDR homodimer (NR concentration 270 nM)
How it was run: as §1

Sequence | PBM binding z-score [1] | PBM binding z-score [2] | PBM binding z-score [3] | PBM binding z-score [4] | PBM binding z-score [5] | PBM binding z-score [6] | PBM binding z-score [7] | PBM binding z-score [8]
TCATGTAGGTAATACAGGTGAAAGTCGGCATCTA | 0.12 | 0.0242 | -0.0708 | 0.736 | 0.579 | 0.531 | -0.119 | -0.0287
TACACAGGGTCAAAGGCCAGAGTACGAATGTCGA | 3.22 | 5.65 | 5.36 | 3 | 7.62 | 3.5 | 0.79 | 3.23
TGTCAAAGTTCAAAGGTAAGGTAAGTATCCACAC | 3.83 | 6.22 | 6.55 | 4.48 | 7.16 | 3.5 | 0.924 | 4.14
TCTCGGAGGACACGAAGGTCCGAGCTTTCCAGAG | 0.577 | 0.296 | 1.3 | 0.546 | -0.235 | 1.26 | -0.0585 | -0.315
CCTAGCTGGTCAGGAGGTCACACACCGGATATGA | 4.31 | 5.14 | 4.44 | 0.548 | 4.69 | 3.36 | 2.01 | 2.14
CGCCCAAGGTCATAGGAGGTCAGTGAAGACAGAT | 5.6 | 6.7 | 7.14 | 3.41 | 6.07 | 5.34 | 3.1 | 3.97
CAGCCTAGGTCAGGGCCATTATAGGAGGAACGTT | 2.66 | 3.08 | 4.01 | 0.265 | 1.84 | 2.07 | 0.505 | -0.15
ATATGTAGGTTACATCCGGGTCAATCAGGCTATG | 3.12 | 3.95 | 2.2 | 0.665 | 3.37 | 3.8 | 2.33 | 1.72
CGAACTAGGTCAAGGACAGCGAATCTCCGCACGC | 3.31 | 3.9 | 4.6 | 1.5 | 2.63 | 3.17 | 2.2 | 0.441
CATACAGGGTCAGCTAGGCCAGAGTCGGGACGGC | 3.18 | 4.42 | 4.67 | 2.13 | 4.21 | 3.08 | 0.802 | 1.31
AGTCAAAGTGCACTAGGTAACGTAAGATTCAGCT | 0.614 | 0.916 | 1.26 | 0.965 | 0.453 | 0.43 | -0.285 | 0.442
TCTTGTAGATCTATAGAGGTTAAGAAAGTGCGCT | 1.12 | 0.795 | 0.399 | 0.575 | 1.43 | 1.35 | -0.418 | 0.121
GCTATTAGTTGAAAGGGCAACCGCATGATTCTCG | 1.73 | 1.4 | 1.04 | 0.935 | 1.29 | 0.332 | -0.105 | 0.195
ACTATTAGATGACTTAGGGCAACCGATACGACGC | 1 | 0.918 | 1.25 | 0.754 | 0.767 | 1.04 | 0.469 | 0.377
ATCTCCAGGTAACCAAGTTCAGTGAATGCCGAAC | 1.58 | 0.664 | 0.86 | 1.06 | 0.486 | 1.96 | 1.31 | 3.04
CCGACTGGGGCAAATGTTACCATACTCAGTACGA | 0.264 | 0.382 | 0.67 | 0.518 | 0.184 | -0.0523 | -0.199 | -0.144
GAAGACAGGTGAAACGCAGGTAACTCAGGGTGGC | 0.467 | 0.851 | 0.0189 | -0.671 | 0.66 | 1.49 | -0.0479 | -0.373
CAAACTAGGTCAAGAGTTCAAAGTCCGCTTCCCG | 4.97 | 7.16 | 6.48 | 3.87 | 5.58 | 3.33 | 1.28 | 7.25
TTAGCAAGGTGAGCTGAGGTCGTTGATCCAACTC | 1.52 | 1.03 | 0.726 | -0.339 | 1.13 | 4.75 | 1.97 | 2.37
GCGACTGGGGCAAAGCAGCTTACCATAAGGTTGG | -0.0781 | -0.172 | 0.112 | -0.131 | -0.267 | -0.139 | -0.756 | -0.658
ACTAGCAGGCCAAGGGTCGCTCAAGATTAGTCCG | 0.923 | 1.12 | 0.872 | -0.27 | 1.13 | 0.795 | -0.633 | -0.246
GCTAGTTGGTCAGTACAAGGTCACACACCGGTCG | 4.39 | 4.09 | 3.66 | 0.602 | 3.47 | 4.02 | 4 | 2.53
ATCTCTAGGTAACCATGTTCAGTGAATGCCGAAC | 0.332 | 0.315 | 0.421 | 0.392 | 0.272 | 0.812 | 0.66 | 0.0942
CCTACTGGGCCATCCAGAGGTCATTGATCATATG | 4.32 | 4.63 | 3.39 | 0.256 | 3.69 | 3.29 | 1.41 | 3.33
AGAATGAGGTTATTAAGATCAGAGAATTGCGGTC | 0.575 | 1.21 | 0.933 | 1.88 | 1.7 | 2.06 | 0.584 | 1.11
CGTGCAAGGTCAGCAGGTCAGTGAAAGCGACGTG | 4.76 | 6.54 | 7.05 | 2.5 | 5.2 | 4.03 | 2.04 | 1.73
GCGACTAGGGCATCAGCAGGTTACCATAACTTAA | 0.836 | 1.12 | 0.817 | 0.0692 | 0.47 | 0.885 | 0.0227 | -0.299
GCATATAGGTAATACAACGTGAAAGTCCGATTGT | -0.603 | 0.114 | 0.451 | 0.181 | 0.119 | -0.366 | -0.557 | -0.205
